Measured values: PubChem BioAssay (NCI)
This is part of a sample that, as a whole, favours compounds with a hit. Of some 83,000 tested, about 20% had one in any assay.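 For each line, cells grew in 96-well plates with the test compound present at a single concentration for 48 hours.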 Unmarked numbers belong to inactive results. Activity calls are given as the source filed them. The calls were made as follows: active = growth percent below 10; inactive = the rest.

What follows are compounds tested on KM12 colon (assay: NCI-60 one-dose screen, 48 h (100 = growth as untreated, 0 = no growth, -100 = all killed)). Conditions: 10 µM unless noted.

SMILES	growth
COC(=O)c1ccc(NC(=O)Nc2ccc(C(=O)OC)cc2)cc1	113%
N#C/C(=C\c1ccc(-c2cccc(C(F)(F)F)c2)o1)c1ccccc1	79.3%
COc1ccc2cc(-c3ccnc4c(N=Nc5ccc(Cl)cc5)c(N)nn34)ccc2c1	103%
O=C(Cc1ccc(NC(=O)c2cccc(Cl)c2)cc1)NCc1ccccc1	24.8%
CCS/C(Nc1ccccc1)=C(\C#N)C(=O)Nc1ccc(OC)cc1	31%
CC[N+]1(CC)CC[N+]2(CCCC(C)CC2)CC1 (configuration not stated)	104%
COc1ccc(C(=O)/C=C/c2ccc(Cl)cc2)cc1S(=O)(=O)Nc1c(N)nc(SC)[nH]c1=O	12.8%
C=C1C(=O)O[C@H]2[C@H]1CC/C(COC(=O)/C=C/C(=O)OC/C1=C/CC[C@@]3(C)O[C@H]3[C@H]3OC(=O)C(=C)[C@@H]3CC1)=C\CC[C@@]1(C)O[C@@H]21	90%
O=C1/C(=C\c2cccc3nccnc23)SC(=S)N1CCc1ccc(O)cc1	97.1%
O=S(=O)(NCCNc1nccc(-c2c(-c3ccc(F)c(O)c3)nc3sccn23)n1)c1ccc(F)cc1	25.7%
CC/C=C\C[C@H](O)C/C=C1/C(=O)C=C[C@@H]1C/C=C\CCCC(=O)O	41.6%
O=C1/C=C/[C@@H](O)[C@@H]2C[C@@H](O)C[C@H]2/C=C/CCC[C@H](CCO)O1	-54.3% (active)
COc1cc(-c2nc3sccn3c2-c2ccnc(NCCNS(=O)(=O)c3ccc(Cl)cc3)n2)ccc1F	17%
C#Cc1cccc(Nc2nc(C)nc3cc(NC(=O)CCl)ccc23)c1	-73.7% (active)
O=C(NNC(=O)c1ccc(NC(=O)c2ccccn2)cc1)Nc1ccc2ccccc2c1	102%
CC1(C)C(N)=Nc2cc(OCCCN3Cc4ccccc4C3)c(OCC3CC3)cc21	84.2%
CN(CCC(=O)c1ccccc1)CCC(=O)c1ccccc1	98.7%
CCSc1oc(C)nc1[P+](c1ccccc1)(c1ccccc1)c1ccccc1	8.25% (active)
C=CCC(CCCC)(C(=O)OCC)C(=O)OCC	108%
Fc1cccc(-c2ccc3c(c2)C2(CCNCC2)CN3)c1	102%
CN(C)S(=O)(=O)Oc1ccc(-c2sc3cc(OS(=O)(=O)N(C)C)ccc3c2C(=O)c2ccc(OCCN3CCCCC3)cc2)cc1	73.7%
COc1cc2c(cc1OCCCCN1CCN(C(=S)SCCC(C#N)(c3ccccc3)c3ccccc3)CC1)N=C[C@@H]1CCCN1C2=O	-60.9% (active)
CC(C)(C)n1cc(-c2ccnc(NCCNS(=O)(=O)c3ccc(O)cc3)c2)c(-c2cccc(O)c2)n1	94.7%
O=S1(=O)C=C(c2ccccc2)C(c2ccccc2)=C1	16.5%
CCN1C(=O)N(CC)C2C1NN=c1s/c(=C\c3cnc(C)n3C)c(=O)n12 (configuration not stated)	16.1%
CC(=O)O[C@H]1C[C@@H]2C(C)(C)C(=O)CC[C@@]2(C)c2ccc(C(C)C)cc21	97.7%
Cc1ccc2c(=O)cc(C(=O)Nc3sc4c(c3C(=O)NCc3cccnc3)CCCC4)oc2c1C	97.1%
